High-throughput results from PubChem BioAssay.
Compounds with a hit are over-represented: about 1.7% of the library has one in this group of screens.
CFTR F508del cor: CFTR F508del correction in bronchial cells; CFBE cells, YFP halide quenching; stimulated with forskolin plus potentiator P3; % fluorescence drop versus neutral controls; activity (quench increase), % at 7.58 µM; 0.36% of 350,000 active;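 active means mean added fluorescence quench of at least 8% versus neutral control, with both replicates also reaching 8%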;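 further: cells transiently co-express mutant CFTR-F508del with the halide-sensitive YFP; corrector assay measuring rescue of mutant channel to the surface after 24 h compound exposure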
FGF22 binding: FGF22 (human) thermal shift binding. Q9HCT0. recombinant FGF22 thermal shift, SYPRO orange fluorescence; percent of sucrose octasulfate shift, DMSO zero. activity (Tm shift, normalised), % at 9.99 µM. 1.5% of 340,000 active. AID 651658;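 active means mean Tm shift, scaled 0 neutral to 100 positive control, at about 1.3% or above, every replicate too, limit read from the data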
Target sequence (Q9HCT0 whole entry, looked up): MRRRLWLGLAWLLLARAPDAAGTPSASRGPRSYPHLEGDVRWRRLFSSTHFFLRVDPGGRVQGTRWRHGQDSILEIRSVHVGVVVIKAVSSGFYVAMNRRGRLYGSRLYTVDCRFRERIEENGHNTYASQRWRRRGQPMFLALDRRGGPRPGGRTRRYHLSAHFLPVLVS
Vif imaging: inhibitors of HIV Vif; 0.35% of 340,000 active; inhibition, % at 7.49 µM; HEK293T cells, Vif self-association by quenched fluorescence, imaging, 24 h; AID 602346; in the data active means inhibition above about 50%, passing the limit was not always enough
The depositor's hits bear a star.

Cc1ccc(NC(=O)Cn2c(O)c(N=NC(N)=S)c3ccccc32)cc1 was read as CFTR F508del cor -0.2, FGF22 binding 0.3 and Vif imaging 66.0*.
COc1ccc(NC(=O)N[C@H]2CC[C@H](CCNC(=O)c3cc(Cl)cc(Cl)c3)O[C@H]2CO)cc1 was read as CFTR F508del cor -1.6 and FGF22 binding -0.1.
For Oc1ccc(C(=S)N2CCCC2)cc1 the results were CFTR F508del cor -0.7, FGF22 binding 0.0 and Vif imaging 1.4.
`COc1ccc(C(=O)c2cc([N+](=O)[O-])ccc2N2CCN(C)CC2)cc1` gave CFTR F508del cor 16.1*, FGF22 binding -0.1 and Vif imaging 6.0.
`COc1cccc(CN2[C@H](CO)[C@H](c3ccccc3)C23CN(C(=O)C2CC2)C3)c1` gave CFTR F508del cor -0.5 and FGF22 binding -0.1.
O=C(CCl)Nc1cccc(Oc2cnccn2)c1 was read as CFTR F508del cor -12.4, FGF22 binding 0.1 and Vif imaging 0.9.
Screening C[C@H]1CN([C@@H](C)CO)C(=O)c2cc(NS(=O)(=O)c3ccc(Cl)cc3)ccc2O[C@@H]1CN(C)S(=O)(=O)c1ccc(F)cc1 returned CFTR F508del cor 1.7 and FGF22 binding -0.3.
Screening C[C@@H]1CN([C@H](C)CO)C(=O)c2cc(C#Cc3ccccc3F)cnc2O[C@@H]1CN(C)C returned CFTR F508del cor 0.7 and FGF22 binding 0.0.
`CC(C)n1cc(/C=C/c2cc[n+](C)cc2)c2ccccc21` gave CFTR F508del cor 9.2* and FGF22 binding 0.0.
Fc1ccc(NC(=S)Nc2ccc(F)c(Cl)c2)cc1Cl was read as Vif imaging -12.2.
OC[C@@H]1[C@H](c2ccc(C3=CCCC3)cc2)[C@@H](CNC2CCCC2)N1CC1CC1 was read as CFTR F508del cor 5.5.
For O=C1CSC(c2ccccc2)N1Nc1nc(N2CCOCC2)nc(N2CCOCC2)n1 (stereo not drawn) the results were CFTR F508del cor 1.0, FGF22 binding 43.4* and Vif imaging 22.2.
O=C(NCC1CC1)[C@@H]1[C@@H](CO)[C@@H]2Cn3c(ccc(/C=C/c4ccccc4)c3=O)[C@H]1N2C(=O)C1CC1 was read as CFTR F508del cor -2.1 and FGF22 binding -0.3.
O=C(O)CSc1ccc(Oc2ccc(SCC(=O)O)cc2)cc1 was read as FGF22 binding 43.1* and Vif imaging 16.5.
Screening C[C@H](CO)N1C[C@H](C)[C@H](CN(C)Cc2ccncc2)Oc2ccc(NC(=O)Nc3cccc4ccccc34)cc2CC1=O returned CFTR F508del cor 2.1.
`COc1ccccc1-c1noc2c1C(=O)N(Cc1cn(-c3ccc(Cl)cc3)nn1)CC2` gave CFTR F508del cor 2.8, FGF22 binding -0.3 and Vif imaging -8.1.
`CO[C@H]1CN(C)C(=O)c2ccc(NS(=O)(=O)c3ccccc3)cc2OC[C@@H](C)N(C)C[C@@H]1C` gave CFTR F508del cor -0.5.
Cc1cccc(N2CCN(Cc3nc(-c4cccc(Cl)c4)oc3C)CC2)n1 was read as FGF22 binding 0.0 and Vif imaging -4.3.
For Cc1ccc(S(=O)(=O)Nc2ccc3c(c2)CC(=O)N([C@H](C)CO)C[C@H](C)[C@H](CN(C)C(=O)Nc2ccccc2)O3)cc1 the results were CFTR F508del cor 2.2 and FGF22 binding 0.6.
Screening Cc1ccc(NC(=O)c2n[nH]c(=O)c3ccccc23)cc1S(=O)(=O)N1CCOCC1 returned CFTR F508del cor -0.5, FGF22 binding 43.0* and Vif imaging -1.8.
O=C(O)C1CCCN1C(=O)C12CC3CC(CC(C3)C1)C2 (stereo not drawn) was read as CFTR F508del cor 1.6, FGF22 binding 0.0 and Vif imaging 4.9.
`CC(C)C(=O)Nc1ccc2c(c1)C(=O)N(C)[C@H]1CC[C@H](CC(=O)Nc3ccccc3)O[C@H]1CO2` gave CFTR F508del cor 0.2 and FGF22 binding 0.1.
`O=S(=O)(c1ccc(F)c(F)c1)N1CCCc2ccccc21` gave CFTR F508del cor 0.7, FGF22 binding -0.1 and Vif imaging -11.4.
`Cc1nnc2ccc(-c3ccc(NS(=O)(=O)c4ccccc4[N+](=O)[O-])cc3)nn12` gave CFTR F508del cor -1.2, FGF22 binding -0.1 and Vif imaging 76.0*.
`CCC(C)NC(=O)C1=CCN(S(=O)(=O)c2ccc(C)cc2)CC1` (stereo not drawn) gave CFTR F508del cor -1.4, FGF22 binding 0.5 and Vif imaging -5.8.
`Cc1cc(N2CCCC2)ccc1/C=C1/C(=O)N(C)C(=S)N1C` gave CFTR F508del cor 1.6, FGF22 binding -0.1 and Vif imaging 1.7.
For CC(=O)Nc1ccc(-c2nc(C)c(C(C)=O)n2O)cc1 the results were CFTR F508del cor -3.7, FGF22 binding 0.6 and Vif imaging 22.0.
`COc1cccc(NC(=O)COC(=O)C2CCN(S(=O)(=O)c3cccs3)CC2)c1` gave CFTR F508del cor -1.2 and FGF22 binding 43.4*.
CCOc1cccc(-c2cc(C(=O)N3N=C(C)CC3(O)C(F)F)c3ccccc3n2)c1 (stereo not drawn) was read as CFTR F508del cor -3.0, FGF22 binding 43.5* and Vif imaging 2.5.
Cc1nnc2ccc(-c3ccc(NS(=O)(=O)c4ccc(F)cc4F)cc3)nn12 was read as CFTR F508del cor -3.5, FGF22 binding 0.2 and Vif imaging 70.9*.
Screening C[C@@H]1CN([C@H](C)CO)C(=O)c2cc(NS(C)(=O)=O)ccc2O[C@@H]1CN(C)C(=O)Nc1ccc(C(F)(F)F)cc1 returned CFTR F508del cor 0.4 and FGF22 binding -0.6.
For CCN(C(=O)Cc1c(C(=O)O)n(C)c2ccccc12)c1ccc(F)cc1 the results were CFTR F508del cor -3.8, FGF22 binding 43.0* and Vif imaging 5.0.
Cc1ccc(Cc2cnc(NC(=O)/C(C#N)=C/c3ccc(-c4ccc([N+](=O)[O-])cc4)o3)s2)cc1 was read as Vif imaging 89.0*.
CCNC(=O)[C@@H]1[C@@H](CO)[C@@H]2Cn3c(ccc(-c4ccc(F)cc4)c3=O)[C@H]1N2C(=O)c1ccccn1 was read as FGF22 binding 0.1.
Screening CCCNC(=O)Nc1ccc2c(c1)OC[C@H](C)N(C(=O)C1CC1)C[C@@H](C)[C@@H](OC)CN(C)C2=O returned CFTR F508del cor -2.9 and FGF22 binding -0.2.
Screening O=C(c1cccc(F)c1)N1CCCCN2[C@@H](CO)[C@@H](c3ccc(C#CC4(O)CCCC4)cc3)[C@@H]2C1 returned CFTR F508del cor -3.2 and FGF22 binding -0.2.
Screening CN1CCC(=NNC(=O)C(=O)Nc2cccc(Br)c2)CC1 returned CFTR F508del cor 0.2, FGF22 binding 42.9* and Vif imaging -0.7.
`COc1ccc2nc(C)cc(N/N=C/c3ccccc3)c2c1` gave Vif imaging -12.9.
CCOC(=O)[C@@H]1[C@H]2COc3cc(OC)ccc3[C@@H]2N2C(=O)N(c3ccc(F)cc3)C(=O)[C@]12C was read as CFTR F508del cor -0.3, FGF22 binding 44.4* and Vif imaging -1.2.
